Only a selection was taken, and hits are over-represented in it overall.
KDM5B inh: KDM5B demethylase inhibition. AID 1347165. KDM5B demethylase, FDH-coupled NADH fluorescence (FDH is formaldehyde dehydrogenase). 2.6% of 220,000 active. Potency, µM (series often up to 57.7 µM), hits mostly inhibitors. Q9UGL1; active = well fitted inhibition curve with a large enough effect; also: 0% is about no effect; nearly all actives have a fitted effect of over 70% in size
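Compound dilutions met 200 nM (final) KDM5BΔAP for 10 min at room temperature before substrate addition. The substrate mix held 12.5 µM H3K4me3 with cofactors 25 µM α-ketoglutarate and 50 µM Fe²⁺. NADH signal gain over 30 min defined activity.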
* hit, by the source's call; i = inactive. Potency is read from the fitted curve at half-maximal effect.

SMILES	KDM5B inh
c1cncc(-c2nc(NC3CC3)c3ccccc3n2)c1	i
CCNC(=O)N1CCCCCC1CN1CCC(C)CC1 (stereo not given)	i
Cc1cc(Cl)c(CO)c(Cl)n1	i
NC(=O)C1(c2ccccc2)CC1c1ccccc1 (stereo not given)	i
C[C@@H](NC(=O)NC(C)(C)C)c1onc(-c2ccc(F)cc2)c1C(=O)O	i
COc1ccc(NC(=O)c2ccc3nc(-n4cccc4)sc3c2)cc1	i
CC(=O)N1CCC(c2nnc3n2CCNC3)CC1	112µM*
CCC(C(=O)NCCc1c[nH]c2cc(OC)ccc12)c1ccccc1 (stereo not given)	i
COc1ccc(-c2nc(C)nc3c2CN(C(=O)c2ccccn2)CC3)cc1	15.8µM*
CC(=O)c1cc(C(=O)N2C[C@H]3CC[C@@H]2CN(CCCc2ccccc2)C3)cs1	i
O=C1NCCCCCCN(Cc2ccccc2)[C@H]2CCC[C@@H]12	8.91µM*
S=C(NCCc1ccc(Cl)cc1Cl)NC1CCCCC1	i
Cc1ccccc1-c1[nH]nc2ncc(-c3cnn(C)c3)nc12	31.6µM*
CS(=O)(=O)c1ccc(CN2CCC[C@H]2c2nc(-c3ccnc(N4CCOCC4)c3)no2)cc1	25.1µM*
COc1cccc(Nc2nccc3c(=O)cc(-c4ccccn4)oc23)c1	i
CC(C)NC(=O)CSc1nccc(-c2cccs2)n1	i
CCOc1ccc(NC(=O)Cn2c(Nc3ccc(F)c(C)c3)nc(C)cc2=O)cc1	i
CC(C)c1ccc(-c2nonc2NC(=O)c2cc(=O)c3cc(Br)ccc3o2)cc1	i
Cc1ccc(/C=N/O)cc1	i
COc1ccccc1N1C(=O)CCC1(C)C(=O)NC1CCCC1 (stereo not given)	i
CCc1nc2c(c(-c3ccc(Cl)cc3)n1)CCN(CC1CCCCC1)CC2	i
O=C(Nc1cccc2ccccc12)O[C@@H]1CO[C@H]2[C@@H]1OC[C@@H]2NC(=O)N1CCOCC1	i
COc1ccc(CN2CCCn3nc(C)c(-c4ccnn4C(C)C)c32)cc1O	i
COc1ccc(C2Cn3cnc(-c4nc(-c5cccs5)no4)c3CO2)cc1 (stereo not given)	i
CCCCNC(=O)CN1CCN(c2ccc(NS(=O)(=O)c3cccs3)cc2C(=O)O)CC1	i
SMILES	KDM5B inh
Cc1ccccc1[C@H]1[C@@H](C(=O)N(C)Cc2ncccc2C)C[C@@](C)(C(=O)O)N1C	i
O=C(Nc1c(Cl)cccc1Cl)C1CC1(c1ccccc1)c1ccccc1 (stereo not given)	i
COc1ccc(-c2cc(N3CCC(NC(=O)c4ccc5cc[nH]c5c4)CC3)n[nH]2)cc1	28.2µM*
Cc1cc(C(=O)NCc2cccs2)c2c(C3CCNC3)noc2n1 (stereo not given)	i
O=C(COc1ccccc1F)Nc1cccc2cccnc12	i
O=C1CC(c2ccccc2)Cc2[nH]c(=O)c(-c3nc(-c4ccc(Cl)cc4)cs3)cc21 (stereo not given)	i
O=C(/C=C/c1ccccc1OCc1cccnc1)c1ccc(N2CCOCC2)cc1	i
Cc1oc(-c2ccccc2)nc1CN(C)CC(=O)N(C)C	i
Cc1ccc(CSc2ncc(CO)n2CC(=O)NC2CCCC2)cc1	i
C1=C(c2nc(-c3cccc4[nH]ncc34)cc3c2ccn3Cc2cccnc2)CCOC1	i
CN1CCC(NC(=O)C2(C)CCCc3cnc(NCc4ccccc4)nc32)CC1 (stereo not given)	22.4µM*
Cc1cccc(CN2CCCN(S(C)(=O)=O)C(c3ccccc3)CC(=O)NCC2)c1 (stereo not given)	i
O=C(c1cc(-c2ccc(Cl)cc2Cl)c2cccn2n1)N1CCOCC1	i
c1coc(-c2ccnc3ncnn23)c1	28.2µM*
COc1ccc(-c2cn3cc(C(=O)N4CC[C@H](O)C4)nc3c(=O)n2CC2CC2)cc1	i
CC(C)=CC(=O)Nc1ccc(F)c(Cl)c1	i
CC(C)c1ccc(N2CC(C(=O)NCc3nc(C(C)C)no3)CC2=O)cc1 (stereo not given)	i
COC[C@@H]1CN(c2ncccn2)C[C@H]1C(=O)NCC(F)(F)F	20µM*
CCN1CCN(CCCN2CC3(CCN(Cc4ncc[nH]4)CC3)OC2=O)CC1	i
Cc1ncsc1C1N(C2CCNCC2)C(=O)C12CCCC2 (stereo not given)	i
Cc1cc(C)c(NC(=O)CSc2ncc(CO)n2CC(=O)NC2CC2)c(C)c1	i
O=C(CCl)Nc1ccc2c(c1)CCC2	i
Brc1ccc(-c2noc(-c3ccc4c(c3)OCO4)n2)o1	i
COc1ccc(OC2CCN(C(C)=O)CC2)c(C(=O)NC(C)Cc2cccs2)c1 (stereo not given)	28.2µM*
Cc1cc(CNC(=O)c2cc(-c3ccc(CO)cc3)cc3c2OCCN3C)no1	31.6µM*
SMILES	KDM5B inh
O=C(c1cc(-c2ccc(F)cc2)nc2ccccc12)N1CCC(Cc2nncn2CC2CC2)CC1	28.2µM*
C1=C(c2nc(-c3ccc(N4CCOCC4)cc3)cc3c2ccn3Cc2cccnc2)CCOC1	28.2µM*
CN(Cc1cccnc1)c1nc2c(c(=O)[nH]1)CCN(Cc1ccc(F)c(F)c1)CC2	i
COC(=O)c1c(C)[nH]c(C(=O)C(C)OC(=O)c2c(F)cccc2F)c1C (stereo not given)	i
COc1ccc(NC(=O)Cn2c(N3CCc4ccccc4C3)nc(C)cc2=O)cc1Cl	i
CCOCCn1c(=O)n(Cc2c(C)noc2C)c2cc(C(=O)O)cnc21	i
O=C1COCCN1C1CCN(Cc2ccccc2)CC1	i
O=C(Nc1ccsc1)O[C@@H]1CO[C@H]2[C@@H]1OC[C@@H]2Nc1nccc(-c2cccc(F)c2)n1	i
O=C(c1ccc2ncccc2c1)N1CCOC(c2ccc(Cl)c(Cl)c2)C1 (stereo not given)	i
COc1cc(-c2cccs2)cc2c1OCCN(C(=O)c1ccncc1C)C2	i
CCCCOc1ccc2c(=O)c(Oc3ccccc3)c(C)oc2c1	i
Cn1ccnc1CN1CCNc2cc(Nc3ccccc3)ncc2C1	i
CC(=O)NCC(=O)N[C@@H]1CN(Cc2ccccc2)C[C@H]1CO	i
COc1ccc(-c2ccnc(N[C@H]3CO[C@H]4[C@@H]3OC[C@@H]4NC(=O)Nc3ccc(C(C)=O)cc3)n2)cc1	i
O=C1COc2ccc(-c3csc(Nc4ccccc4)n3)cc2N1	i
COCCCN1CC(=O)N2C(c3ccc(C)cc3)c3[nH]c4ccccc4c3C[C@H]2C1=O (stereo not given in full)	i
CCc1noc(-c2nc(-c3ccc(OC)cc3)no2)n1	i
O=C(NCc1nnc2cc(-c3nc(C4CC4)no3)ccn12)C1CCCCC1	28.2µM*
Clc1ccc(/C=N/N=C(c2ccccc2)c2ccccc2)cc1	i
Cc1oc(-c2ccccc2)nc1CSc1nc2ncccc2[nH]1	i

High-throughput results (PubChem BioAssay)
